This note sets out measurements from PubChem BioAssay AID2284360 (EPA ToxCast).

Results filed as inconclusive are left out. The source made the active and inactive calls. The calls were made as follows: active = hit-call score of the fitted dose curve at least 0.9, where 1 is the maximum; inconclusive = response in the unintended direction; inactive = score below 0.9.

A short description of the assay: ATG_M_19_EcoTox2: Attagene TRANS-FACTORIAL EcoTox-2 HepG2 Assay for M19 Transcription Factor (Internal Marker). The procedure: ATG_EcoTox2 is a cell-based, multiplexed assay created by modifying the existing Attagene TRANS-FACTORIAL system to include a panel of nuclear receptors from some or all the following species: human (Homo sapiens), african clawed frog (Xenopus laevis), rainbow trout (Oncorhynchus mykiss), japanese medaka (Oryzias latipes), and zebrafish (Danio rerio). The ECOTOX2-FACTORIAL format uses HepG2, a human liver cell line, with measurements taken at 24 hours after chemical dosing in a 24-well plate. ATG_M_19_EcoTox2 is one of 29 assay components calculated in the ATG_EcoTox2 assay. It is designed to make measurements of mRNA induction, a form of inducible reporter, as detected with fluorescence intensity signals by Reverse transcription polymerase chain reaction (RT-PCR) and Capillary electrophoresis technology.The assay endpoint ATG_M_19_EcoTox2 was analyzed in the positive analysis fitting direction relative to DMSO as the negative control and baseline of activity. Using a type of inducible reporter, measures of mRNA for gain-of-signal activity can be used to understand the background control at the transcription factor-level as they relate to the gene. Furthermore, this assay endpoint can be referred to as a secondary readout, because this assay has produced multiple assay endpoints where this one serves a background control function. To generalize the intended target to other relatable targets, this assay endpoint is annotated to the background measurement intended target family, where the subfamily is internal marker.
Human liver HepG2 cells are transiently transfected with multiple reporter transcription units (MRTUs) in 6-well plates using FuGene 6 reagent (Roche; 3 ml FuGene/1 mg DNA). The MRTU constructs are regulated by a cis-regulating element (promoter). Each RTU expresses a GAL4-UAS that regulates the transcription of a nearby target reporter gene sequence. A major difference between the CIS and TRANS system is that in CIS activities of endogenous TFs are measured, whereas the TRANS assay evaluates changes in activities of exogenous, chimeric NR-Gal4 proteins. […] At the end of 24 hour incubation, total RNA was isolated using TriZol reagent (Invitrogen). The isolated RNA is then reverse-transcribed using oligo(dT) primer and Mo-MLV reverse transcriptase (Invitrogen) with DNAse I (Ambion) treatment for 30 min. The one-tenth of the produced cDNA was amplified by PCR using Taq DNA polymerase (Invitrogen) and two reporter sequence-specific primers. […] The fragments were purified using Qiaquick PCR columns (Qiagen), analyzed on an ABI 3130xL genetic analyzer (Applied Biosystems) with peak positions identified by using a set of X-rhodamine (ROX)-labeled MapMarker1000 molecular weight standards (BioVentures). […]
For `CC(C)(Oc1ccc(CCNC(=O)c2ccc(Cl)cc2)cc1)C(=O)O`, the result was inactive.

With `Cc1ccc(C)c(OCCCC(C)(C)C(=O)O)c1`, the result was inactive.

Consider `CC(C)(Oc1ccc(Cl)cc1)C(=O)O`, for which the outcome was inactive.

On to `C[C@@H]1C[C@H]2[C@@H]3CCC4=CC(=O)C=C[C@]4(C)[C@@]3(F)[C@@H](O)C[C@]2(C)[C@@]1(O)C(=O)COP(=O)(O)O`, for which the result was inactive.
